For 34 targets, log2 fold change results are on record in the supplement of paper PMC10849652.

The full data set covers some 7,900 targets. This sample favours those with a hit. About 0.6% of all pairs of compound and target were hits.

UniProt O43665, sequence (O43665 whole entry, looked up): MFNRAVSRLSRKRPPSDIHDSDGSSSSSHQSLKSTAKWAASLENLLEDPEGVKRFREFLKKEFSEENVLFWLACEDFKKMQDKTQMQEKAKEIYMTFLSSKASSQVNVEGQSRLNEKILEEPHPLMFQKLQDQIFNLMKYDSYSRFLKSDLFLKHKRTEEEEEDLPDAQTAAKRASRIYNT
UniProt Q9Y6Y8, sequence (Q9Y6Y8 whole entry, looked up): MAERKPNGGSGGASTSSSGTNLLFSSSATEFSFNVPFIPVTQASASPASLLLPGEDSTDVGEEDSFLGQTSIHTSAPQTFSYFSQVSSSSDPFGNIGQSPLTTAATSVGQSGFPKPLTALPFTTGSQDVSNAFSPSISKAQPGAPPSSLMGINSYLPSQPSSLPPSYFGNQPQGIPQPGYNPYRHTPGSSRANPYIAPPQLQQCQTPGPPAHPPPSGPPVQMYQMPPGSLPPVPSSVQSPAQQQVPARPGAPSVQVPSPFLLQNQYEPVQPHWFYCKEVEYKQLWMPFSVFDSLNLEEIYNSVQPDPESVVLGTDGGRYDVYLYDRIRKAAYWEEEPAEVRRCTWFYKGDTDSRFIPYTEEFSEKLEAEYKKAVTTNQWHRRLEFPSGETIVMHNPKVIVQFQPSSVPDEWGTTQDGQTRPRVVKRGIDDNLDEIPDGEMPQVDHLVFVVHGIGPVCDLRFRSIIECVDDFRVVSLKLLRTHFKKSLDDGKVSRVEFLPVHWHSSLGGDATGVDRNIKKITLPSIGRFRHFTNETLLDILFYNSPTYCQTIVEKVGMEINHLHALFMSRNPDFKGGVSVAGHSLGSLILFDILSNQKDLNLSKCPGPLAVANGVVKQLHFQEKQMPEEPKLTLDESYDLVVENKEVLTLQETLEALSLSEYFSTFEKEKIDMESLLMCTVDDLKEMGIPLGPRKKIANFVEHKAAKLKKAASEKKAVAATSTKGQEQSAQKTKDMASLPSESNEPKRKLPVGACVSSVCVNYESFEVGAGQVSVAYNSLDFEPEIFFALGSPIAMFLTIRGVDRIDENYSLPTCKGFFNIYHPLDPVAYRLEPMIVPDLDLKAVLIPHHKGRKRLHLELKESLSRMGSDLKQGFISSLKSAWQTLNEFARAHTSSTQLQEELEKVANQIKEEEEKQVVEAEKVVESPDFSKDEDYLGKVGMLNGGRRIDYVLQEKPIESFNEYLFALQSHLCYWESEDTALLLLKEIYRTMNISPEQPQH
UniProt Q6NUM9, sequence (Q6NUM9 whole entry, looked up): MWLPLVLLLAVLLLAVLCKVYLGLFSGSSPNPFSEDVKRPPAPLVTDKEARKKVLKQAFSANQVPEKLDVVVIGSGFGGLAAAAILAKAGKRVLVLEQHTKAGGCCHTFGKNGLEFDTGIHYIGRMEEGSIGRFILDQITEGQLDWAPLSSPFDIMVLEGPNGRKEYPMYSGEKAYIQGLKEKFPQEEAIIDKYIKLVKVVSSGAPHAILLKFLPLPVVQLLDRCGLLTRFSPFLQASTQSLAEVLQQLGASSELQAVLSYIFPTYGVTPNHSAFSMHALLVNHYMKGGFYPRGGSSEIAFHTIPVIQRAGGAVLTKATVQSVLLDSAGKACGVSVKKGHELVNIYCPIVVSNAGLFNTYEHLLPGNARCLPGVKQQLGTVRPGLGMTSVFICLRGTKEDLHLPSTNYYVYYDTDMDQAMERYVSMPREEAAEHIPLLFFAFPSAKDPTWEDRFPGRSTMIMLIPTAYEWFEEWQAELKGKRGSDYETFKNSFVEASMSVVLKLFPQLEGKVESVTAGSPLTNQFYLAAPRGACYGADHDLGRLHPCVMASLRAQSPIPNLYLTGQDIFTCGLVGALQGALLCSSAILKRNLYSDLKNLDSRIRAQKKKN
UniProt Q99590, sequence (Q99590 whole entry, looked up): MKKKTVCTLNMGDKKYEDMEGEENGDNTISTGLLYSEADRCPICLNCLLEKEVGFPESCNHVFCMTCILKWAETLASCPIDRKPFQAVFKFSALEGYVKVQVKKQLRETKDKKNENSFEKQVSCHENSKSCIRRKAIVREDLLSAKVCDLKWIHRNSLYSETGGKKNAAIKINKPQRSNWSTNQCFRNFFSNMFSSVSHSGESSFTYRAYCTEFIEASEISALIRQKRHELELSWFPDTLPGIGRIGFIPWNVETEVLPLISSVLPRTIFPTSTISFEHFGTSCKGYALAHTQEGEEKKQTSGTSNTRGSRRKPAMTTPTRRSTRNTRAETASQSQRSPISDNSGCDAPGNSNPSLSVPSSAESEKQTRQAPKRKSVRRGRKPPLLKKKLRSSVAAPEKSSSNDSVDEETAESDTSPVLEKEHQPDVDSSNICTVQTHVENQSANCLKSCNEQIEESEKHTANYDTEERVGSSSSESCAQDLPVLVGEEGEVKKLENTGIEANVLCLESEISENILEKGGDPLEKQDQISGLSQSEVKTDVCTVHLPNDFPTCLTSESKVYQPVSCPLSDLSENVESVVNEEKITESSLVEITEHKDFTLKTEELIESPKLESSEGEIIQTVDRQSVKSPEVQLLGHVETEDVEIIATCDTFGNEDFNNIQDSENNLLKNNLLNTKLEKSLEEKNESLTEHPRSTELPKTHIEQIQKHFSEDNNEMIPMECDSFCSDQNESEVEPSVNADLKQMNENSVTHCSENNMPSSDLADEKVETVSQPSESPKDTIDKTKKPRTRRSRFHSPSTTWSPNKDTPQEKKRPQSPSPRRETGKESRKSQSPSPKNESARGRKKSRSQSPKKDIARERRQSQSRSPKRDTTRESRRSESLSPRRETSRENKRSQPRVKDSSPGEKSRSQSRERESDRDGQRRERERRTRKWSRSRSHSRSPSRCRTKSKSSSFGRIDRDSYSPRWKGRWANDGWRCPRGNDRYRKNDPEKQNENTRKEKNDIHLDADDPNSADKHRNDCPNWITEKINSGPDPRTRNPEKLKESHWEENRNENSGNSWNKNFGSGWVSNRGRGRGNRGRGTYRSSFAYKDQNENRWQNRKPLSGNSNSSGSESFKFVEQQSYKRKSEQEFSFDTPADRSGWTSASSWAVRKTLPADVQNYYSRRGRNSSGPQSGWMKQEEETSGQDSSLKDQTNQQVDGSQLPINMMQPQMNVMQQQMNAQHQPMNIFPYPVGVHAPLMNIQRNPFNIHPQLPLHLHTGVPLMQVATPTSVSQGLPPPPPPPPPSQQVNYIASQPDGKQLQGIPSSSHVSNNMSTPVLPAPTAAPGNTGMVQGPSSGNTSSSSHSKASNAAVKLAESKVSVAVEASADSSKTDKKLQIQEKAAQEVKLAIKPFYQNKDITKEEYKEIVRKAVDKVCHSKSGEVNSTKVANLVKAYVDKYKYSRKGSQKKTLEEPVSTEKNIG
UniProt O43818, sequence (O43818 whole entry, looked up): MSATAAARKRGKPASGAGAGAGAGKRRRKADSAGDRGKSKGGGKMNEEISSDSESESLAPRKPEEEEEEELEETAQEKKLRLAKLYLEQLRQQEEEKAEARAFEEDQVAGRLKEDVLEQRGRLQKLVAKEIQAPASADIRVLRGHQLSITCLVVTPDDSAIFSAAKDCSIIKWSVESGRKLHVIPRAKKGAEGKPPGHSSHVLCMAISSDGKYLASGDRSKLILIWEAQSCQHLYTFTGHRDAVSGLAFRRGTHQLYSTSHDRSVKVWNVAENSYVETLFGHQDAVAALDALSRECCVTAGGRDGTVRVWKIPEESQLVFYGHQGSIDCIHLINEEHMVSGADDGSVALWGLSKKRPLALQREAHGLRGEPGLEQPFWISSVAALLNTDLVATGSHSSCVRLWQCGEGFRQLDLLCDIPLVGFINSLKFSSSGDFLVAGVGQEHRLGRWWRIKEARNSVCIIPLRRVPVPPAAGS
UniProt Q9NRX5, sequence (Q9NRX5 whole entry, looked up): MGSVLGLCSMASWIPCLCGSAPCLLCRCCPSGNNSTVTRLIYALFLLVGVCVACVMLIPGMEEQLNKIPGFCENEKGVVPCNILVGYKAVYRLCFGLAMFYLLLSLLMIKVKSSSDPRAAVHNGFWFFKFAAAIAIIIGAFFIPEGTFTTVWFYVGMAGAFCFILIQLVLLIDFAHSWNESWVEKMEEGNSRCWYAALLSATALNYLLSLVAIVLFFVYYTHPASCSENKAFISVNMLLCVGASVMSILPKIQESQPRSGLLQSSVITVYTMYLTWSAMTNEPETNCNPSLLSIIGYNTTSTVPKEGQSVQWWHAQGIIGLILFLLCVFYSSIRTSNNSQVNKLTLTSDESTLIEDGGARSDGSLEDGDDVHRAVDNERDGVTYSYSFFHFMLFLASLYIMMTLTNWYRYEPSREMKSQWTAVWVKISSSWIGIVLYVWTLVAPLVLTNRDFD
UniProt P51148, sequence (P51148 whole entry, looked up): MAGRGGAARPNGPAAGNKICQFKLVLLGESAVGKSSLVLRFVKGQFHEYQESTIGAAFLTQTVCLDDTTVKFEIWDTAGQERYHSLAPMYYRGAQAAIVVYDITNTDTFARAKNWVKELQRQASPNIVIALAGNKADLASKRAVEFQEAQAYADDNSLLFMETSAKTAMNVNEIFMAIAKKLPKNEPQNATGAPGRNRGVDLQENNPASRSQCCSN
UniProt Q5RL73, sequence (Q5RL73 whole entry, looked up): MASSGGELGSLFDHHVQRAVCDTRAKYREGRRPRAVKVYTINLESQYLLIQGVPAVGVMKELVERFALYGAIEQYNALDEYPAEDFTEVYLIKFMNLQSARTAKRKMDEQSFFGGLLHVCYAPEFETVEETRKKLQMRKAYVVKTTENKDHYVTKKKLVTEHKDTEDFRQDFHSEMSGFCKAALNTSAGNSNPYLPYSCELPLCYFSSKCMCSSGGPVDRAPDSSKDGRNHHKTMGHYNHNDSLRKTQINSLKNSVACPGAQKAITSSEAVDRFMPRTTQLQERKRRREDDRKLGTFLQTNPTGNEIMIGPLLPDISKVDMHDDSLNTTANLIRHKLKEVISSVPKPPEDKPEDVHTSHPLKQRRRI
UniProt Q9BUV8, sequence (Q9BUV8 whole entry, looked up): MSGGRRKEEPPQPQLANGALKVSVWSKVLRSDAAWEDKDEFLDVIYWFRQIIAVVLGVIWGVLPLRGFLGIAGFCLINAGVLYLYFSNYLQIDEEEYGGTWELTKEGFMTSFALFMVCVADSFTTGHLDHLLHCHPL

Compound in one experiment: C1COCCN1CCN2C3=CC=CC=C3N=C2NC(=O)C4=CC(=CC=C4)[N+](=O)[O-] [IRAK-1-4 Inhibitor I]
The experiment is described as follows: log2 fold change, soluble protein after heating vs DMSO (PISA); higher = thermal stabilisation; K562 cells, 10 uM, 30 min; active = over 0.2 and 3.5 SD of the protein, either way, in both replicates (recomputed). The gist of the method: (§1)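 Thermal stability values are relative to control samples and come from duplicates. They are expressed as log2 fold changes. For measurement, K562 cells (2×10^6 cells/mL) received 10 μM compound for 30 min, and aliquots were heated for 3 min over 48°C-58°C, pooled, and extracted at 4°C in PBS with 0.5% NP-40. Soluble protein, the supernatant after 21,000xg for 90 min, was quantified by TMTpro 16plex LC-MS/MS with equalised channel sums.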
For the target RPS3 (UniProt P23396), the log2 fold change is -0.091 (inactive).
The same measure, in the same setting: in the case of SDHC (UniProt Q99643) it was 0.095 (inactive).
REL (UniProt Q04864): the log2 fold change was -0.046 (inactive).
Consider SERINC1 (UniProt Q9NRX5), for which the log2 fold change is 0 (inactive).
RPS9 (UniProt P46781): the log2 fold change was -0.1 (inactive).
On to RPS27A (UniProt P62979), for which the log2 fold change was -0.055 (inactive).
RPS18 (UniProt P62269): the log2 fold change was -0.099 (inactive).
RBM33 (UniProt Q96EV2): the log2 fold change was -0.058 (inactive).
As for SEC23IP (UniProt Q9Y6Y8), the log2 fold change was -0.007 (inactive).
For the target RRAGB (UniProt Q5VZM2), the log2 fold change was 0.034 (inactive).
On the same count and under the same terms, in the case of RPS16 (UniProt P62249) it was -0.137 (inactive); in that of RPS4X (UniProt P62701), -0.129 (inactive); in that of RABGGTA (UniProt Q92696), 0.064 (inactive).
RSL1D1 (UniProt O76021): the log2 fold change is -0.071 (inactive).
Turning to ROR2 (UniProt Q01974), the log2 fold change is -0.003 (inactive).
As for SEC16A isoform 5 (UniProt O15027), the log2 fold change is -0.136 (inactive).
On to RETSAT (UniProt Q6NUM9), for which the log2 fold change was -0.09 (inactive).
Turning to RAB5C isoform 2 (UniProt P51148), the log2 fold change is 0.015 (inactive).
Regarding RSF1 (UniProt Q96T23), the log2 fold change is -0.188 (inactive).
As for SCAMP2 (UniProt H3BUB6), the log2 fold change was 0.078 (inactive).
RSRC2 (UniProt Q7L4I2): the log2 fold change is 0.03 (inactive).
Turning to RAB5IF isoform 5 (UniProt Q9BUV8), the log2 fold change was -0.082 (inactive).
With RGS10 (UniProt O43665), the log2 fold change is 0.046 (inactive).
Take ROCK1 (UniProt Q13464): the log2 fold change was -0.019 (inactive).
Still for that read-out and setting: in the case of SCYL3 isoform 2 (UniProt Q8IZE3) it was 0.087 (inactive); in that of SCAF11 (UniProt Q99590), 0.076 (inactive).
In the case of RCC1 isoform 2 (UniProt P18754), the log2 fold change is -0.026 (inactive).
RPS6KA2 isoform 2 (UniProt Q15349): the log2 fold change was 0.001 (inactive).
On the same count and under the same terms, then RNASET2 (UniProt O00584), with 0.028 (inactive); and RBM48 isoform 2 (UniProt Q5RL73), with 0.15 (inactive); and RPS3A (UniProt P61247), with -0.133 (inactive).
Take RRP9 (UniProt O43818): the log2 fold change is -0.043 (inactive).
Regarding SASH1 (UniProt O94885), the log2 fold change is 0.145 (inactive).
Still for that read-out and setting: in the case of RIPK1 (UniProt Q13546) it was -0.104 (inactive).

Compound in another experiment: C=CC(=O)N1CCC[C@@H](n2nc(-c3ccc(Oc4ccccc4)cc3)c3c(N)ncnc32)C1 [ibrutinib]
The experiment is described as above. The gist of the method:
as §1
In the case of RPS3 (UniProt P23396), the log2 fold change was 0.02 (inactive).
The same measure, in the same setting: then SDHC (UniProt Q99643), with 0.004 (inactive); and REL (UniProt Q04864), with -0.095 (inactive); and SERINC1 (UniProt Q9NRX5), with 0.023 (inactive).
For RPS9 (UniProt P46781), the log2 fold change was -0.025 (inactive).
Take RPS27A (UniProt P62979): the log2 fold change is 0.141 (inactive).
For RPS18 (UniProt P62269), the log2 fold change was 0.053 (inactive).
Consider RBM33 (UniProt Q96EV2), for which the log2 fold change was 0.024 (inactive).
Consider SEC23IP (UniProt Q9Y6Y8), for which the log2 fold change was -0.023 (inactive).
Turning to RRAGB (UniProt Q5VZM2), the log2 fold change was 0.029 (inactive).
For the target RPS16 (UniProt P62249), the log2 fold change is 0.036 (inactive).
As for RPS4X (UniProt P62701), the log2 fold change was 0.025 (inactive).
For the target RABGGTA (UniProt Q92696), the log2 fold change was -0.021 (inactive).
Regarding RSL1D1 (UniProt O76021), the log2 fold change was -0.011 (inactive).
For the target ROR2 (UniProt Q01974), the log2 fold change was -0.014 (inactive).
Take SEC16A isoform 5 (UniProt O15027): the log2 fold change was -0.062 (inactive).
Turning to RETSAT (UniProt Q6NUM9), the log2 fold change was 0.042 (inactive).
In the case of RAB5C isoform 2 (UniProt P51148), the log2 fold change is 0.017 (inactive).
The same measure, in the same setting: in the case of RSF1 (UniProt Q96T23) it was -0.054 (inactive); in that of SCAMP2 (UniProt H3BUB6), 0.103 (inactive); in that of RSRC2 (UniProt Q7L4I2), -0.035 (inactive).
RAB5IF isoform 5 (UniProt Q9BUV8): the log2 fold change was 0.031 (inactive).
Regarding RGS10 (UniProt O43665), the log2 fold change was 0.047 (inactive).
On to ROCK1 (UniProt Q13464), for which the log2 fold change was 0.013 (inactive).
For SCYL3 isoform 2 (UniProt Q8IZE3), the log2 fold change is 0.02 (inactive).
As to SCAF11 (UniProt Q99590), the log2 fold change is 0.099 (inactive).
With RCC1 isoform 2 (UniProt P18754), the log2 fold change was -0.04 (inactive).
On to RPS6KA2 isoform 2 (UniProt Q15349), for which the log2 fold change is -0.066 (inactive).
In the case of RNASET2 (UniProt O00584), the log2 fold change is 0.042 (inactive).
RBM48 isoform 2 (UniProt Q5RL73): the log2 fold change was 0.051 (inactive).
The same measure, in the same setting: then RPS3A (UniProt P61247), with 0.028 (inactive); and RRP9 (UniProt O43818), with 0.017 (inactive); and SASH1 (UniProt O94885), with -0.069 (inactive).
With RIPK1 (UniProt Q13546), the log2 fold change is -0.081 (inactive).
